From PubChem BioAssay (NCI)
The panel holds about 83,000 compounds, 20% with a hit somewhere; the sample as a whole holds those more often.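 The test compound was applied at a single concentration to cells in 96-well plates for 48 hours, and percent growth was recorded.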 Values without a mark were called inactive. The source made the active and inactive calls. How the source made its calls: active means growth percent below 10; inactive means the rest.

Columns and labels:
Test in all cases: NCI-60 one-dose screen, 48 h (100 = growth as untreated, 0 = no growth, -100 = all killed)
Details in all cases: 10 µM unless noted
HCT-15 colon = system: HCT-15 colon
HT29 colon = system: HT29 colon
SNB-75 CNS = system: SNB-75 CNS
SNB-19 CNS = system: SNB-19 CNS
U251 CNS = system: U251 CNS
PC-3 prostate = system: PC-3 prostate
SK-MEL-5 melanoma = system: SK-MEL-5 melanoma
UACC-62 melanoma = system: UACC-62 melanoma
LOX IMVI melanoma = system: LOX IMVI melanoma
SK-MEL-28 melanoma = system: SK-MEL-28 melanoma
SK-MEL-2 melanoma = system: SK-MEL-2 melanoma
EKVX NSCLC = system: EKVX NSCLC
SN12C renal = system: SN12C renal
UO-31 renal = system: UO-31 renal
TK-10 renal = system: TK-10 renal
ACHN renal = system: ACHN renal
CAKI-1 renal = system: CAKI-1 renal
A498 renal = system: A498 renal
CCRF-CEM leukemia = system: CCRF-CEM leukemia
MOLT-4 leukemia = system: MOLT-4 leukemia

Compound	growth (HCT-15 colon)	growth (HT29 colon)	growth (SNB-75 CNS)	growth (SNB-19 CNS)	growth (U251 CNS)	growth (PC-3 prostate)	growth (SK-MEL-5 melanoma)	growth (UACC-62 melanoma)	growth (LOX IMVI melanoma)	growth (SK-MEL-28 melanoma)	growth (SK-MEL-2 melanoma)	growth (EKVX NSCLC)	growth (SN12C renal)	growth (UO-31 renal)	growth (TK-10 renal)	growth (ACHN renal)	growth (CAKI-1 renal)	growth (A498 renal)	growth (CCRF-CEM leukemia)	growth (MOLT-4 leukemia)
CS(=O)(=O)Nc1cc(-c2ccc3ncnc(Nc4ccc5c(cnn5Cc5cccnc5)c4)c3c2)cnc1Cl	84.7%	65.2%	-12.1% (active)	60.1%	55.4%	52.2%	50.9%	25.9%	39.2%	29.4%	14%	68.2%	46.2%	47.9%	49%	75.8%	40.2%	19.2%	32.9%	
Cc1ccc(/C=C(\C#N)C(=O)Nc2ncc(Cc3cc(Cl)ccc3Cl)s2)o1	59%	97%	-0.376% (active)	27.6%	32.2%	38.8%	51.6%	6.39% (active)	11.9%	88.9%	45.9%	60.4%	58.9%	31.7%	44.1%	45.4%	23.7%	40.5%	55.4%	
COC(=O)/C=C1/SC(=Nc2cccc(Cl)c2)N(CCc2c[nH]c3ccc(O)cc23)C1=O	-11.6% (active)	49.2%	38.7%	14.3%	4.91% (active)	9.39% (active)	41.4%	13.8%	-39.2% (active)	17.4%	-15.8% (active)	45.7%	10%	17.7%	89.2%	15.9%	37.4%	79.9%	0.545% (active)	
O=C(CN1C(=O)NC2NC(=O)NC21)N/N=C/c1ccc(Cl)cc1Cl (stereo not given)	104%	110%	82.8%	102%	112%	103%	99.5%	99%	103%	109%	113%	101%	104%	84.3%	101%	105%	88.2%	112%	107%	
CCCCCn1sc(=O)n(Cc2ccc(CNC(=O)OCc3ccc4c(Cl)cc(Cl)c(O)c4n3)cc2)c1=O	17.1%	110%	82.1%	48.6%	39.7%	61.1%	48.7%	40.4%	51.8%	56%	90.1%	86%	51.4%	11.6%	68.8%	28.9%	55%	80.7%	34.4%	31.8%
Cc1ccccc1OCC(O)COc1ccccc1C	79.1%	103%	112%	94.9%	86.1%	94.8%	93.6%	81.9%	97.6%	101%	102%	101%	83.9%	78.9%	120%	84.4%	80%	102%	85.2%	
Cc1ccc(O)c(NC(=O)c2ccc(CNc3ccnc(C(F)(F)F)c3)cc2)c1	49.9%	66.4%	72.5%	87.1%	82.1%	78.8%	36.5%	13.9%	40.6%	109%	79.2%	60.5%	46.4%	32.6%	96.7%	39%	41.8%	80.7%	7.6% (active)	25.1%
COc1cc(C#Cc2ccc(=O)oc2C#Cc2ccccc2)cc(OC)c1OC	61.4%	43.4%	77.1%	92.9%	83.8%	86.2%	56.7%	80.3%	-61% (active)	23.1%	104%	115%	16%	76.6%	134%	89.3%	96.3%	119%	3.76% (active)	33.4%
